Hits are enriched below; roughly 3.3% of the tested compounds scored in any of these assays.
Tau fluor counter – counter-screen for tau fibril formation inhibitors; Potency, µM (highest dose often 57.7 µM); 0.93% of 280,000 active; tau K18 P301L Alexa594 fluorescence, heparin fibrillization; AID 1463; also: nearly all actives have a fitted effect of over 55% in size
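Human K18 P301L tau (15 uM unlabeled plus 0.24 uM Alexa 594-labeled, final) in 100 mM sodium acetate pH 7 was mixed with compound and 20 uM heparin and incubated 6 hr at 37 C.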
NPSR antag – blocks cAMP signaling of the human neuropeptide S receptor | 1% of 220,000 active | CHO-NPSR cells, cAMP TR-FRET, antagonist mode | Potency, µM (highest dose often 38.3 µM), actives largely listed as inhibitors | Q6W5P4; also: nearly all actives have a fitted effect of over 50% in size
Target sequence (Q6W5P4 whole entry, looked up): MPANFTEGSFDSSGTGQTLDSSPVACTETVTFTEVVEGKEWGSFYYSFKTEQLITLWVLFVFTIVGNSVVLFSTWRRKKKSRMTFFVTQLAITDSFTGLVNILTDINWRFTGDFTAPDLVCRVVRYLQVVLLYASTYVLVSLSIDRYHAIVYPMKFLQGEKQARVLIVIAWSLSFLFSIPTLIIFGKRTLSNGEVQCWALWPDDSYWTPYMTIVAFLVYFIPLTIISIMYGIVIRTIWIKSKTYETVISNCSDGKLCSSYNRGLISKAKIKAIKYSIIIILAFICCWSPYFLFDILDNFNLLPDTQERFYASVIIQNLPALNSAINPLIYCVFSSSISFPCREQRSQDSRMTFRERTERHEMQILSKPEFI
Tau fibril FP – tau fibrillization inhibition (FP) | P10636 | K18 P301L tau heparin fibrillization, Alexa594 FP, 6 h | Potency, µM (titrated, usually from 57.7 µM), most hits filed as inhibitors | 0.39% of 280,000 active | AID 1468; also: nearly all actives have a fitted effect of over 55% in size
Target sequence (P10636 561-689 P618L limits assumed): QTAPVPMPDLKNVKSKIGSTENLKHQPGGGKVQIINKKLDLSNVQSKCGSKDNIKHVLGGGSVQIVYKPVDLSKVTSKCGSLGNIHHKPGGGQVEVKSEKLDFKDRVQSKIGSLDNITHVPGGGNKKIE
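Read-out: fluorescence polarization of Alexa 594-labeled tau (0.24 uM), 555 nm excitation, 632 nm emission. Mixtures held 15 uM unlabeled K18 P301L, compound and 20 uM heparin, pH 7 acetate buffer, incubated 6 hr at 37 C.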
Tau fibril ThT – inhibitors of human tau fibril formation, thioflavin T binding; Potency, µM (titrated, usually from 57.4 µM), actives largely listed as inhibitors; AID 1460; 2.1% of 270,000 active; recombinant tau K18 P301L (four-repeat tau fragment), heparin-induced fibrillization, ThT fluorescence; also: nearly all actives have a fitted effect of over 55% in size
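K18 P301L tau (15 uM + 0.24 uM Alexa 594-tagged), heparin 20 uM, NaOAc pH 7, 6 h 37 C; ThT 30 uM, 1 h RT, ex 450/em 510 nm.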
KinaseGlo FLuc – Kinase-Glo luciferase inhibition (counter-screen); 0.28% of 200,000 active; Kinase-Glo luciferase, ATP luminescence, 8 min; Potency, µM (top dose mostly 38.3 µM), hits mostly inhibitors; Q27757; also: nearly all actives have a fitted effect of over 60% in size
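Substrate mix (final 50 mM imidazole pH 7.2, 50 mM KCl, 7 mM MgCl2, 10 uM ATP, 0.01% Tween 20, 0.05% BSA) plus pin-tool compound, then Kinase-Glo detection mix; 8 min ambient, luminescence read.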
Numbers stand for hits; . = inactive; ? = inconclusive; / = not tested or not shown; [ ] = remark or other dose. Calls follow the shape of the dose curve; as a rule, active = well fitted curve in the direction sought with a large enough effect; inconclusive = small, poorly fitted or top-dose-only effect, or another doubt; inactive = no such curve, though single readings can be large; an effect the other way counts as inactive or inconclusive.

SMILES	Tau fluor counter	NPSR antag	Tau fibril FP	Tau fibril ThT	KinaseGlo FLuc
CC(=O)C1=C(C)NC2=C(C(=O)c3ccccc32)C1c1ccccc1 (stereo unspecified)	?	.	.	18µM	.
O=C(CCl)Nc1ccccc1C(=O)c1ccccc1	.	.	.	.	.
CSc1ccccc1NC(=O)Nc1ccc(F)c(Cl)c1	?	.	?	?	.
CC(=O)Nc1cccc(-c2nnc(SCC(=O)c3ccc([N+](=O)[O-])cc3)o2)c1	.	/	.	?	/
Cc1cccc(N=C2NC(=O)/C(=C/c3cccn3C)S2)c1	.	.	.	7.9µM	/
Cc1cccc(Cn2c(CN3CCCC(C)C3)nc3c2c(=O)n(C)c(=O)n3C)c1 (stereo unspecified)	.	/	.	.	/
Cc1ccc(/C=C2\C(=O)ON=C2c2ccccc2)o1	.	.	.	?	.
O=C(COc1ccccc1F)Nc1nnc(S(=O)(=O)N2CCCCCC2)s1	.	/	.	14µM	/
CCn1c2ccccc2c2cc(CN3CCN(Cc4ccc(Br)cc4)CC3)ccc21	.	/	.	?	/
COc1ccc(NS(=O)(=O)c2ccc3c(c2)[C@H]2C=CC[C@H]2[C@@H](c2ccc(C(=O)O)cc2)N3)cc1	?	/	.	25µM	/
COC(=O)[C@@]1(Cc2ccc(F)cc2)[C@H]2c3cc(C(=O)N(C)C)n(Cc4cccc5ccccc45)c3C[C@H]2CN1C(=O)c1ccccc1	.	/	.	.	.
Cc1ccc(NCC(=O)N/N=C/c2cccc(Oc3ccccc3)c2)cc1	10µM[quencher]	.	.	?	.
COc1ccc(O[C@H]2C=C[C@@H](c3ccccc3)O[C@H]2COC(=O)CC/C(C)=N/OCC[C@@H]2C=C[C@H](OC(C)=O)[C@H](COC(C)=O)O2)cc1	.[11.6 µM]	/	?	.[11.5 µM]	/
O=[N+]([O-])c1ccc(/C=C/C2=NN(c3ccccc3)C(c3ccco3)C2)o1 (stereo unspecified)	?	.	.	7.9µM	.
COc1ccc(Nc2nc(Nc3ccc(OC)cc3)nc(SC3=NCCS3)n2)cc1	14µM[quencher]	?	.	?	.
Cc1ccc(Cl)c2sc(NC(=O)CS(=O)(=O)c3ccc(Cl)cc3)nc12	?	/	11µM	.	/
Cc1ccc(-n2nnnc2C(Cl)(Cl)c2nnnn2-c2ccc(C)cc2)cc1	.	.	16µM	8.9µM	.
O=C(CSc1nc2ccc(Cl)cc2[nH]1)Nc1ccc2c(c1)CCC2	?	.	13µM	?	/
CCOc1cc(N2CCOCC2)c(OCC)cc1NC(C)C(=O)N1CCN(CC)CC1 (stereo unspecified)	?	.	?	15.8µM	.
NC1=Nc2cccc3cccc1c23	.	.	.	?	.
O=C1NN(c2ccccc2)C(=O)/C1=C/c1ccc(-c2ccc(Cl)c(C(=O)O)c2)o1	?	.	.	7.1µM	.
S=C1SCN(Cc2ccco2)CN1Cc1ccco1	.	?	.	?	/
COC(=O)CSc1nc(N)c2c3c(sc2n1)C(c1ccccc1)SC(c1ccccc1)C3 (stereo unspecified)	.	12.6µM	.	?	.
CCOc1cccc(-c2cc(C(=O)N/N=C/c3cccc(OC)c3O)[nH]n2)c1	/	/	/	/	.
CCOC(=O)c1sc(NC(=O)Nc2cccc(Cl)c2)cc1C	3.5µM[quencher]	.	?	.	.
SMILES	Tau fluor counter	NPSR antag	Tau fibril FP	Tau fibril ThT	KinaseGlo FLuc
C/C(=N\Nc1cccc([N+](=O)[O-])c1)c1cc2ccccc2o1	?	.	.	?	.
CSC1=C(C#N)C(c2ccccc2Cl)C2=C(CCCC2=O)N1 (stereo unspecified)	.	.	.	.	.
Cc1ccc(C=Nc2ccc(N(C)C)cc2)o1	?	?	25µM	10µM	.
CCOC(=O)CN1C(c2ccc(O)cc2)Nc2ccc(Br)cc2C1c1ccccc1 (stereo unspecified)	7.1µM[quencher]	.	?	?	.
N#C/C(=C\c1ccc(O)c(O)c1)C(=O)OCCc1cccs1	17.8µM[quencher]	/	.	14.1µM	.
CCc1cccc(C)c1NC(=O)C1CCCN1S(=O)(=O)c1cccc2nsnc12 (stereo unspecified)	.	/	.	.	/
CCOC(=O)c1ccc(NC(=O)CC(=O)Nc2ccc3nc4n(c(=O)c3c2)CCCCC4)cc1	.	/	.	.	/
COCCNC(=O)CN(C(=O)CCC(=O)Nc1ccccn1)c1ccc(F)c(Cl)c1	?	.	.	6.3µM	/
COC/C=C/C1=CC2=CC(=O)C(C)(OC(=O)c3cnc4ccccc4n3)C(=O)C2=CN1CCCCO (stereo unspecified)	.[11.6 µM]	.	?	13µM	.[7.66 µM]
O=C(NC1=NCCS1)c1cc(-c2ccc(-c3ccccc3)cc2)nc2ccccc12	.	.	28µM	.	.
CNc1ccc(/C=C/C(=O)c2ccc3c(c2)OCCO3)cc1[N+](=O)[O-]	?	.	.	2.51µM	.
CCc1nc2c(cnn2-c2ccc(Cl)cc2)c(=O)n1-c1ccc(OC)c(Cl)c1	.	/	.	.	/

Bioassay records deposited in PubChem BioAssay by National Center for Advancing Translational Sciences (NCATS).
